Test [1] relates to E18 rat cortical neuron-glia co-culture. Description: fiber score / MBP score (myelination specific beyond OL differentiation) (ratio); higher = more myelination-specific MBP alignment. Particulars: treatment time: 8 days (DIV5-DIV13). The gist of the method: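 Papain-dissociated primary E18 rat cortical co-cultures, plated at 20,000 cells/well on poly-d-lysine/laminin 96-well plates, were exposed to library compounds at 1 or 5 µM in myelination medium between DIV5 and DIV13. Following fixation in 4 % paraformaldehyde, cultures were stained for MBP, Olig2 and DAPI, and four 10X fields per well were analysed in duplicate wells. Values are the ratio of fiber score (continuous MBP fiber length per Olig2+ nucleus) to MBP score (thresholded MBP area × intensity per Olig2+ nucleus).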

Test [2] has the same test system. Nature of the test: myelination (MBP fiber length per Olig2+ nucleus), % of 1 µM DAPT response (DMSO = 0) (% of DAPT); higher = more myelination, active = 50 or more. Particulars: treatment time: 8 days (DIV5-DIV13). In outline: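 Myelination, expressed as continuous straight MBP fiber length per Olig2+ nucleus, was normalised to 0.1 % DMSO as 0 and a 1 µM positive control as 100. The cultures were primary E18 rat cortical co-cultures dissociated with papain and plated at 20,000 cells/well on poly-d-lysine/laminin-coated 96-well plates. They received library compounds at 1 or 5 µM in myelination medium between DIV5 and DIV13. Analysis covered four 10X fields per well in duplicate wells after 4 % paraformaldehyde fixation and immunostaining for MBP and Olig2 with DAPI.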

± gives the standard deviation of the averaged measurements.

`CCC1=C[C@@H]2CN(C1)Cc1c([nH]c3ccccc13)[C@@](C(=O)OC)(c1cc3c(cc1OC)N(C)[C@H]1[C@@](O)(C(=O)OC)[C@H](OC(C)=O)[C@]4(CC)C=CCN5CC[C@]31[C@@H]54)C2` [Vinorelbine]: the “fiber score / MBP score” value in test [1] (1 µM) stood at 0.944; in test [1] (5 µM), 0.453. Besides, the figures for the myelination in test [2] (1 µM) and in test [2] (5 µM) were -6.45 (inactive) and -26.1 (inactive), respectively.
In the case of `C[C@H]1C[C@@H]2[C@H]([C@@H](O)C[C@@]3(C)[C@H]2CC[C@]3(O)C(=O)CO)[C@@]2(C)C=CC(=O)C=C12` [Methylprednisolone], the “fiber score / MBP score” value in test [1] (1 µM) was found to be 0.918; in test [1] (5 µM) it was 1.01. Further, the myelination in test [2] (1 µM) was -0.665 (inactive); in test [2] (5 µM), 2.01 (inactive).
Regarding `Cc1cnc(NC(=O)C2=C(O)c3ccccc3S(=O)(=O)N2C)s1` [Meloxicam], the figures for the “fiber score / MBP score” value in test [1] (1 µM) and in test [1] (5 µM) were 0.958 and 1, respectively. Further, the myelination in test [2] (1 µM) is -0.993 (inactive); in test [2] (5 µM), 3.06 (inactive).
On to `CC(C)Cc1ccc(C(C)C(=O)O)cc1` (configuration not stated) [Ibuprofen], for which the entries for the “fiber score / MBP score” value in test [1] (1 µM) and in test [1] (5 µM) were 0.67 and 0.833, respectively. In addition, the myelination in test [2] (1 µM) was -7.57 (inactive); in test [2] (5 µM), -2.85 (inactive).
The corresponding values for `CC(C)NCC(O)COc1ccc(CC(N)=O)cc1` (configuration not stated) [Atenolol] are 1.03, 1.04, 2.66 (inactive) and 7.87 (inactive).
In the case of `C[N+]1(C)CCC(OC(=O)C(O)(c2ccccc2)C2CCCC2)C1` (configuration not stated) [Glycopyrrolate], the “fiber score / MBP score” value is 0.689 ± 0.14 in test [1] (1 µM) and 0.888 ± 0.085 in test [1] (5 µM). For the same compound, the myelination in test [2] (1 µM) is -12.1 (inactive); in test [2] (5 µM), -2.31 (inactive).
Turning to `CC(=O)[C@@]1(O)CC[C@H]2[C@@H]3C[C@H](C)C4=CC(=O)C=C[C@]4(C)[C@@]3(F)[C@@H](O)C[C@@]21C` [Fluorometholone], the results for the “fiber score / MBP score” value in test [1] (1 µM) and in test [1] (5 µM) were 0.809 and 0.856, respectively. The myelination was -5.67 (inactive) in test [2] (1 µM) and 2.04 (inactive) in test [2] (5 µM).
For the compound `N#Cc1ccc(C(c2ccc(C#N)cc2)n2cncn2)cc1` [letrozole], the “fiber score / MBP score” value in test [1] (1 µM) turned out to be 0.937; in test [1] (5 µM), 1.09. For the same compound, the figures for the myelination in test [2] (1 µM) and in test [2] (5 µM) were -16.4 (inactive) and 2.49 (inactive), respectively.

(Values after the supplement of paper PMC4840960.)
